# Assay results: PubChem BioAssay
# Records with an inconclusive call do not appear. Active and inactive are the calls of the source.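 How the source made its calls, unless noted: active means normalized viability below 100% at a tested concentration; inactive means the rest.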
# Columns and labels:
# [1] = viability loss in pontine glioma line – cell-based, SU-DIPG-XVII, MIPE5.0, CellTiter-Glo, qHTS, dose response (AID 1347060; cut-off not given, nearly all actives have AC50 up to about 26 µM;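 on AC50: cells exposed to compound for 48 hours before viability readout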); conditions: CellTiter-Glo ATP luminescence
# [2] = viability loss in pontine glioma line – cell-based, SU-DIPG-XXV, MIPE5.0, CellTiter-Glo, qHTS, dose response (AID 1347065; cut-off not given, nearly all actives have AC50 up to about 26 µM;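 further: cells exposed to compound for 48 hours before ATP readout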); conditions: CellTiter-Glo ATP luminescence
# [3] = JHH-DIPG-1 glioma cell viability, MIPE5.0 library, CellTiter-Glo luminescence, qHTS (AID 1347067; cut-off not given, nearly all actives have AC50 up to about 26 µM;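 further: cells exposed to compound for 48 hours before readout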); conditions: JHH-DIPG-1 glioma viability, CellTiter-Glo ATP luminescence
# [4] = growth inhibition of DIPG cells – cell-based, MIPE5.0 library, qHTS (AID 1347068; cut-off not given, nearly all actives have IC50 up to about 30 µM;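 on IC50: cells exposed to compound for 48 hours before viability readout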); conditions: SU-DIPG-XXV viability
# [5] = viability loss with induced miR-34 in A549 – imaging, A549 dox-inducible miR-34, nuclei and caspase counts, primary screen (AID 1347080;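 active means compounds whose cell count with miR-34 switched on is under 0.7 times the count with it off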); conditions: A549 miR-34 inducible, Hoechst nuclei count, 48 h
# [6] = MELAS cybrid and Rieske KO viability enhancers – cell-based, MELAS cybrids, Rieske KO mouse fibroblasts, CellTiter-Glo, primary screen (AID 1508586;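 active means mean z-score across replicates of 1.96 or higher in either the MELAS or the Rieske mutant cell line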;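 further: z relative to plate mean and SD of compound and empty wells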); conditions: low glucose
# [7] = growth inhibition of DIPG cells – cell-based, MIPE4.0 library, CellTiter-Glo luminescence, qHTS (AID 1347066; cut-off not given, nearly all actives have AC50 up to about 30 µM;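 further: cells exposed to compound for 48 hours before readout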); conditions: SU-DIPG-VI viability, CellTiter-Glo ATP luminescence
# [8] = drug combination growth inhibition, ovarian cancer – cell-based, oncology-focused library, rucaparib conditional, profiling panel (AID 1508598); conditions: patient-derived ovarian cancer cells, CellTiter-Glo viability, 144 h, stronger effect = lower value
# [9] = stronger effect = lower value, cell number ratio, induced over uninduced
# [10] = measured here: relative caspase fold change +Dox/-Dox
# [11] = measured here: total cells with miR-34 induction, stronger effect = lower value
# [12] = measured here: total cells without miR-34 induction
# [13] = MELAS cybrid survival, CellTiter-Glo 48 h, stronger effect = higher value
# [14] = Rieske KO mouse fibroblast survival, CellTiter-Glo 72 h
# [15] = at 0.000305 µM, OCI-C5x cells, with rucaparib 10 µM, 100% = cells with rucaparib alone
# [16] = at 0.000305 µM, OCI-C5x cells, without rucaparib
# [17] = at 0.000305 µM, OCI-P5x cells, with rucaparib 20 µM, 100% = cells with rucaparib alone
# [18] = at 0.000305 µM, OCI-P5x cells, without rucaparib
# [19] = at 0.00122 µM, OCI-C5x cells, with rucaparib 10 µM, 100% = cells with rucaparib alone
# [20] = at 0.00122 µM, OCI-C5x cells, without rucaparib
# [21] = at 0.00122 µM, OCI-P5x cells, with rucaparib 20 µM, 100% = cells with rucaparib alone
# [22] = at 0.00122 µM, OCI-P5x cells, without rucaparib
# [23] = at 0.00488 µM, OCI-C5x cells, with rucaparib 10 µM, 100% = cells with rucaparib alone
# [24] = at 0.00488 µM, OCI-C5x cells, without rucaparib
# [25] = at 0.00488 µM, OCI-P5x cells, with rucaparib 20 µM, 100% = cells with rucaparib alone
# [26] = at 0.00488 µM, OCI-P5x cells, without rucaparib
# [27] = at 0.0195 µM, OCI-C5x cells, with rucaparib 10 µM, 100% = cells with rucaparib alone
# [28] = at 0.0195 µM, OCI-C5x cells, without rucaparib
# [29] = at 0.0195 µM, OCI-P5x cells, with rucaparib 20 µM, 100% = cells with rucaparib alone
# [30] = at 0.0195 µM, OCI-P5x cells, without rucaparib
# [31] = at 0.0781 µM, OCI-C5x cells, with rucaparib 10 µM, 100% = cells with rucaparib alone
# [32] = at 0.0781 µM, OCI-C5x cells, without rucaparib
# [33] = at 0.0781 µM, OCI-P5x cells, with rucaparib 20 µM, 100% = cells with rucaparib alone
# [34] = at 0.0781 µM, OCI-P5x cells, without rucaparib
# [35] = at 0.313 µM, OCI-C5x cells, with rucaparib 10 µM, 100% = cells with rucaparib alone
# [36] = at 0.313 µM, OCI-C5x cells, without rucaparib
# [37] = at 0.313 µM, OCI-P5x cells, with rucaparib 20 µM, 100% = cells with rucaparib alone
# [38] = at 0.313 µM, OCI-P5x cells, without rucaparib
# [39] = at 1.25 µM, OCI-C5x cells, with rucaparib 10 µM, 100% = cells with rucaparib alone
# [40] = at 1.25 µM, OCI-C5x cells, without rucaparib
# [41] = at 1.25 µM, OCI-P5x cells, with rucaparib 20 µM, 100% = cells with rucaparib alone
# [42] = at 1.25 µM, OCI-P5x cells, without rucaparib
# [43] = at 5 µM, OCI-C5x cells, with rucaparib 10 µM, 100% = cells with rucaparib alone
# [44] = at 5 µM, OCI-C5x cells, without rucaparib
# [45] = at 5 µM, OCI-P5x cells, with rucaparib 20 µM, 100% = cells with rucaparib alone
# [46] = at 5 µM, OCI-P5x cells, without rucaparib
smiles,measurement,setting,value
C=CC(=O)Nc1cccc(Nc2nc(Nc3ccc(Oc4ccnc(C(=O)NC)c4)cc3)ncc2F)c1,AC50,[1],10.5 µM (active)
same,AC50,[2],7.42 µM (active)
same,AC50,[3],14.8 µM (active)
same,IC50,[4],13.2 µM (active)
same,fold change,[5]; [9],0.924 (inactive)
same,fold change,[5]; [10],0.336
same,cell count,[5]; [11],4090
same,cell count,[5]; [12],4430
same,z-score,[6]; [13],1.34 (inactive)
same,z-score,[6]; [14],1.7
NC(=O)[C@@H](CCC(F)(F)F)N(Cc1ccc(-c2ncon2)cc1F)S(=O)(=O)c1ccc(Cl)cc1,outcome,[1],inactive
same,outcome,[7],inactive
same,outcome,[3],inactive
Cc1c(O)cccc1C(=O)NC(CSc1ccccc1)C(O)CN1CC2CCCCC2CC1C(=O)NC(C)(C)C (centres undefined),AC50,[1],20.9 µM (active)
same,AC50,[2],20.9 µM (active)
same,IC50,[4],18.6 µM (active)
same,fold change,[5]; [9],1.31 (inactive)
same,fold change,[5]; [10],0.935
same,cell count,[5]; [11],2190
same,cell count,[5]; [12],1680
Cc1cnc(-c2ccccc2C(C)C)nc1NCc1ccc(-n2ccnn2)cc1,outcome,[1],inactive
same,outcome,[2],inactive
same,outcome,[3],inactive
same,outcome,[4],inactive
same,fold change,[5]; [9],0.905 (inactive)
same,fold change,[5]; [10],0.465
same,cell count,[5]; [11],7550
same,cell count,[5]; [12],8340
same,z-score,[6]; [13],-0.372 (inactive)
same,z-score,[6]; [14],0.422
same,viability,[8]; [15],118% (inactive)
same,viability,[8]; [16],116% (inactive)
same,viability,[8]; [17],101% (inactive)
same,viability,[8]; [18],100% (inactive)
same,viability,[8]; [19],132% (inactive)
same,viability,[8]; [20],118% (inactive)
same,viability,[8]; [21],95.9% (active)
same,viability,[8]; [22],102% (inactive)
same,viability,[8]; [23],132% (inactive)
same,viability,[8]; [24],120% (inactive)
same,viability,[8]; [25],98.5% (active)
same,viability,[8]; [26],102% (inactive)
same,viability,[8]; [27],123% (inactive)
same,viability,[8]; [28],110% (inactive)
same,viability,[8]; [29],103% (inactive)
same,viability,[8]; [30],97.4% (active)
same,viability,[8]; [31],123% (inactive)
same,viability,[8]; [32],118% (inactive)
same,viability,[8]; [33],100% (inactive)
same,viability,[8]; [34],97.6% (active)
same,viability,[8]; [35],126% (inactive)
same,viability,[8]; [36],126% (inactive)
same,viability,[8]; [37],96.4% (active)
same,viability,[8]; [38],101% (inactive)
same,viability,[8]; [39],127% (inactive)
same,viability,[8]; [40],119% (inactive)
same,viability,[8]; [41],104% (inactive)
same,viability,[8]; [42],96.9% (active)
same,viability,[8]; [43],129% (inactive)
same,viability,[8]; [44],130% (inactive)
same,viability,[8]; [45],94.5% (active)
same,viability,[8]; [46],97.8% (active)
Cc1cccc(-c2nn3c(c2-c2ccnc4ccc(C(N)=O)cc24)CCC3)n1,viability,[8]; [15],110% (inactive)
same,viability,[8]; [16],130% (inactive)
same,viability,[8]; [17],102% (inactive)
same,viability,[8]; [18],110% (inactive)
same,viability,[8]; [19],110% (inactive)
same,viability,[8]; [20],133% (inactive)
same,viability,[8]; [21],102% (inactive)
same,viability,[8]; [22],108% (inactive)
same,viability,[8]; [23],110% (inactive)
same,viability,[8]; [24],128% (inactive)
same,viability,[8]; [25],99.7% (active)
same,viability,[8]; [26],112% (inactive)
same,viability,[8]; [27],113% (inactive)
same,viability,[8]; [28],136% (inactive)
same,viability,[8]; [29],105% (inactive)
same,viability,[8]; [30],110% (inactive)
same,viability,[8]; [31],109% (inactive)
same,viability,[8]; [32],127% (inactive)
same,viability,[8]; [33],110% (inactive)
same,viability,[8]; [34],116% (inactive)
same,viability,[8]; [35],114% (inactive)
same,viability,[8]; [36],137% (inactive)
same,viability,[8]; [37],113% (inactive)
same,viability,[8]; [38],114% (inactive)
same,viability,[8]; [39],111% (inactive)
same,viability,[8]; [40],135% (inactive)
same,viability,[8]; [41],112% (inactive)
same,viability,[8]; [42],118% (inactive)
same,viability,[8]; [43],131% (inactive)
same,viability,[8]; [44],157% (inactive)
same,viability,[8]; [45],127% (inactive)
same,viability,[8]; [46],125% (inactive)
